Laboratory results from PubChem BioAssay.
The source made the active and inactive calls.

Key:
Albumin (Bos taurus) = Albumin (Bos taurus) (UniProt P02769); experiment: bovine serum albumin binders on microarray, profiling panel, artefact control for SMM control protein annotation, biochemical, small-molecule microarray, Alexa647 label, 635/667 nm fluorescence (AID 1118); settings: BSA-A647 binding, fluorescence 635 nm, higher = more signal;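 also: score merges 667 nm emission intensity and signal-to-noise per printed compound spot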
Sequence of Albumin (Bos taurus) (P02769 whole entry, looked up): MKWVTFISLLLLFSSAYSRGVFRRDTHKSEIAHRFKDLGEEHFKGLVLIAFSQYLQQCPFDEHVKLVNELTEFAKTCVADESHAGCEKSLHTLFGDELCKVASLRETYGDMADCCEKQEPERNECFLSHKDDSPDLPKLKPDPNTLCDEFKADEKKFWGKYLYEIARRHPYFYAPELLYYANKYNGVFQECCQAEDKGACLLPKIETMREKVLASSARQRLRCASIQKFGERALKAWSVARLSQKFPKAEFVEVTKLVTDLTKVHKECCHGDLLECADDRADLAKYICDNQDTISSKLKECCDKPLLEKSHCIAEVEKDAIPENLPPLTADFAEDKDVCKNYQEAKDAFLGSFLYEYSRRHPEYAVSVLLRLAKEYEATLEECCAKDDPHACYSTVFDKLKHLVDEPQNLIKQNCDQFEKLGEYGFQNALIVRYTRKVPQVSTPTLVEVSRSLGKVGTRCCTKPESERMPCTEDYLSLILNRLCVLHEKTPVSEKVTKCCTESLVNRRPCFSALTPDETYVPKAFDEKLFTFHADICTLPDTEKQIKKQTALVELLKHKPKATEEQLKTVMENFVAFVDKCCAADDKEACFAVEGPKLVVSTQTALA

[1] = small-molecule microarray binders of probe aXIP, primary screen, biochemical, NeuroSMM set, 635/667 nm fluorescence (AID 1119); settings: higher = more signal, called active from +8 up or from −8 down;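 also: probe is the protein aXip251-270 applied at 1 µg/mL to compound-printed slides; binding of probe to printed compounds measured as 667 nm fluorescence plus signal to noise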
[2] = small-molecule binders of probe aNOTCH3, primary screen, biochemical, small-molecule microarray, 635/667 nm fluorescence (AID 1120); settings: higher = more signal;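 also: probe is a biotin-tagged antibody raised against NOTCH3 rather than NOTCH3 protein; score merges spot fluorescence near 667 nm with spot signal to noise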
[3] = small-molecule binders of probe aNOTCH2, primary screen, biochemical, small-molecule microarray, 635/667 nm fluorescence (AID 1121); settings: higher = more signal;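 also: score merges feature fluorescence read at 667 nm with its signal to noise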
[4] = target: Carbonic anhydrase 2 (Homo sapiens) (UniProt P00918); experiment: CAII small-molecule binders, profiling panel, biochemical, small-molecule microarray, Alexa647-labelled CAII (AID 1122); settings: CAII-A647 binding fluorescence, higher = more signal
[5] = COS7 lysate on small-molecule microarray, probe aHis, 635 nm (AID 1123); settings: COS7 cell lysate, fluorescence, higher = more signal;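 also: z-score combines 667nm fluorescence intensity with signal-to-noise per printed compound spot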
[6] = compound binding in COS7 lysate, probe aLAP1, primary screen, cell lysate, small-molecule microarray (AID 1124); settings: probe aLAP1, fluorescence, higher = more signal;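 also: lysate comes from COS7 cells expressing LAP1 and is applied at 0.3 µg/mL; score merges spot fluorescence near 667 nm with signal-to-noise over triplicate slides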
Sam68 (KHDRBS1) = experiment: Sam68 small-molecule binders, primary screen, biochemical, small-molecule microarray, 635 nm fluorescence (AID 1125); settings: small-molecule microarray binding, higher = more signal;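 also: score merges 667 nm channel intensity with signal to noise over triplicate slides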
[7] = tested on: Chordin-like protein 2 (CHRDL2); experiment: CHRDL2 small-molecule binders, primary screen, biochemical, small-molecule microarray, 635 nm fluorescence (AID 1126); settings: small-molecule microarray binding, fluorescence 635 nm; higher = more signal;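 also: printed compound slides probed with Chrdl2 protein at 4 µg/mL for 1 h at 4 C; score merges 667 nm emission intensity with signal to noise over three replicate slides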
[8] = target: Concanavalin-A (Canavalia ensiformis) (UniProt P02866); experiment: ConA small-molecule binders, primary screen, artefact control for SMM control protein annotation, biochemical, small-molecule microarray, Alexa647 label, 635 nm (AID 1127); settings: ConA-A647 binding fluorescence, higher = more signal;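 also: z combines 667 nm emission intensity with signal-to-noise across three replicate slides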
Sequence of Concanavalin-A (Canavalia ensiformis) (P02866 whole entry, looked up): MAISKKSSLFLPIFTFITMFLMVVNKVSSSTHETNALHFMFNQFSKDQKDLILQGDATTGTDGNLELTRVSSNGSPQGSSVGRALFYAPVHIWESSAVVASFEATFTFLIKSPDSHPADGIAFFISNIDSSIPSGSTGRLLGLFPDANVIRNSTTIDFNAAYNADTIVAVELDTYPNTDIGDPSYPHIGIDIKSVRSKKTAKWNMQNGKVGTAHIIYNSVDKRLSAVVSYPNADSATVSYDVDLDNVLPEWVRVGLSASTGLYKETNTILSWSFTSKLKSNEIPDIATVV

[9] = anti-His antibody binders, primary screen, artefact control for SMM control protein annotation, biochemical, small-molecule microarray, 635 nm fluorescence (AID 1128); settings: anti-His Alexa647 antibody binding, higher = more signal;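 also: score merges feature fluorescence with signal-to-noise for each printed compound spot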
[10] = tested on: Human papillomavirus type 1a E7 protein (residues 1-88); experiment: HPV1a E7 small-molecule binders, primary screen, biochemical, small-molecule microarray, residues 1-88, 635 nm (AID 1129); settings: small-molecule microarray binding, fluorescence 635 nm; higher = more signal
[11] = target: Focal adhesion kinase 1 (Homo sapiens) (UniProt Q05397); experiment: small-molecule microarray binders of FAK, primary screen, biochemical, 635/667 nm fluorescence, BSA, DTT (AID 1130); settings: PTK2 binding, 635 nm fluorescence, higher = more signal;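 also: composite of spot emission at 667 nm and signal to noise over triplicate slides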
Sequence of Focal adhesion kinase 1 (Homo sapiens) (Q05397 whole entry, looked up): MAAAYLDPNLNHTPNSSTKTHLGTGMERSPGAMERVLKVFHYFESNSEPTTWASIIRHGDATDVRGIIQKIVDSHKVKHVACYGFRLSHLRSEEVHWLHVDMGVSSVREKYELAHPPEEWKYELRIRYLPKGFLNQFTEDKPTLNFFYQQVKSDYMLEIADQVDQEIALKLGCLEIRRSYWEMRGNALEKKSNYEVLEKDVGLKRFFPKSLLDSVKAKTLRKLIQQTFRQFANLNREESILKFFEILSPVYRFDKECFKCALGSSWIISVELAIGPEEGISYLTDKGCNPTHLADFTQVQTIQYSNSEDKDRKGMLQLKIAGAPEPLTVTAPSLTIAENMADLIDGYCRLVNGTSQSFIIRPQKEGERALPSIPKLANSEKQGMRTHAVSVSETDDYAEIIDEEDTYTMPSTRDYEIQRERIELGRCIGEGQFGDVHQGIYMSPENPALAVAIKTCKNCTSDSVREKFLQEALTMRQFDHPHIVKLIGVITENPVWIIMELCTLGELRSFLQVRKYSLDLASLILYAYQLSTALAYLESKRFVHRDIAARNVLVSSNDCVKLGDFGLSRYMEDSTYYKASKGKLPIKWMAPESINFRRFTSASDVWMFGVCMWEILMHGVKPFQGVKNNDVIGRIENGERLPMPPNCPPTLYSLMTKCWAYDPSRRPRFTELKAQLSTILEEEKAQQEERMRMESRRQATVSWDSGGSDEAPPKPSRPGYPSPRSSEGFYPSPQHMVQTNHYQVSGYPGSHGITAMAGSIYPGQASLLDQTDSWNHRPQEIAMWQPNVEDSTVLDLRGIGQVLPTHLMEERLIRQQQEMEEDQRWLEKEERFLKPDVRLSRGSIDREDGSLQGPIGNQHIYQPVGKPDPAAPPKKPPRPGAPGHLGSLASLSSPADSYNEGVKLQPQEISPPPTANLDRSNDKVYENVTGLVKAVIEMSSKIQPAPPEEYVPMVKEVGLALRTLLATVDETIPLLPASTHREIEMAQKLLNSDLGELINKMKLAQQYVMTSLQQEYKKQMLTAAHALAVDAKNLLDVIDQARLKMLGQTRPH

[12] = tested on: Fibrinogen (Alexa647-labelled); experiment: fibrinogen binders on compound microarrays, profiling panel, artefact control for SMM control-protein annotation, biochemical, small-molecule microarray, 635/667 nm fluorescence (AID 1131); settings: fibrinogen-A647 binding fluorescence, higher = more signal;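 also: z-score merges 667 nm fluorescence with per-spot signal-to-noise over triplicate slides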
[13] = target: Follistatin (Homo sapiens) (UniProt P19883); experiment: follistatin binders on small-molecule microarrays, primary screen, biochemical, small-molecule microarray, 635/667 nm fluorescence (AID 1132); settings: FST binding, 635 nm fluorescence, higher = more signal
Sequence of Follistatin (Homo sapiens) (P19883 whole entry, looked up): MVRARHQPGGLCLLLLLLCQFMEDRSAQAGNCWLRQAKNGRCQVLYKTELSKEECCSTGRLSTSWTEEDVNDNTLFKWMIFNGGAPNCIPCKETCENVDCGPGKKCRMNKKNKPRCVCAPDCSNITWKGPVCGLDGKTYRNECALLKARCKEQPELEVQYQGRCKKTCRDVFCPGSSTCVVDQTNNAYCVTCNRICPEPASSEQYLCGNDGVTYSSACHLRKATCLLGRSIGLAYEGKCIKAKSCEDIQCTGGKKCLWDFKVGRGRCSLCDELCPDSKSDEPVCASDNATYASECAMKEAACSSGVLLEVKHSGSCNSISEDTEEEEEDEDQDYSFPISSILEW

[14] = target: Fibroblast growth factor 2 (Homo sapiens) (UniProt P09038); experiment: FGF2 binders on small-molecule microarrays, primary screen, biochemical, small-molecule microarray, 635/667 nm fluorescence (AID 1133); settings: small-molecule microarray binding, FGF2, fluorescence 635/667; higher = more signal
Sequence of Fibroblast growth factor 2 (Homo sapiens) (P09038 whole entry, looked up): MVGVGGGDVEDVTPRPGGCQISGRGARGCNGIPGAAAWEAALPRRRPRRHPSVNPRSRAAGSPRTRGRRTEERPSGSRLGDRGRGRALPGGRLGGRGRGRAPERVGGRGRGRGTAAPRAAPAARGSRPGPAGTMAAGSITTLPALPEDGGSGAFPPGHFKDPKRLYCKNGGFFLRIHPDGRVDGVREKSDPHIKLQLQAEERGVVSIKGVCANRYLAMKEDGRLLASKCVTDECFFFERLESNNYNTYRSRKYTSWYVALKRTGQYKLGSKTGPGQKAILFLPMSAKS

[15] = mitochondrial membrane potential change in A549 cells, profiling panel, cell-based, JC-1 fluorescence, basal, 24 h, 100 nL (AID 1138); settings: higher = more signal;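 also: A549 lung adenocarcinoma cells under basal conditions with no added stimulus; test concentration not given here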
Lefty1 = Lefty1 binders on small-molecule microarrays, primary screen, biochemical, small-molecule microarray, 635/667 nm fluorescence (AID 1139); settings: small-molecule microarray binding, fluorescence 635/667; higher = more signal
[16] = tested on: wheat germ agglutinin (Triticum aestivum), Alexa647-labelled; experiment: wheat germ agglutinin binders on compound microarrays, profiling panel, artefact control for SMM control-protein annotation, biochemical, small-molecule microarray, 635/667 nm fluorescence (AID 1140); settings: WGA-A647 binding, 635 nm fluorescence, higher = more signal;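 also: score merges 667 nm feature emission with signal to noise over triplicate slides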
[17] = target: Luciferin 4-monooxygenase (Photinus pyralis) (UniProt P08659); experiment: firefly luciferase enzyme inhibitors, primary screen, biochemical, luminescence, purified enzyme, 2006 set (AID 1141); settings: SteadyGlo luminescence, 30 min, higher = more signal, called active from +8 up or from −8 down;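 also: cell-free assay with purified firefly luciferase at 100 ng per well in PBS; test concentration not given here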
Sequence of Luciferin 4-monooxygenase (Photinus pyralis) (P08659 whole entry, looked up): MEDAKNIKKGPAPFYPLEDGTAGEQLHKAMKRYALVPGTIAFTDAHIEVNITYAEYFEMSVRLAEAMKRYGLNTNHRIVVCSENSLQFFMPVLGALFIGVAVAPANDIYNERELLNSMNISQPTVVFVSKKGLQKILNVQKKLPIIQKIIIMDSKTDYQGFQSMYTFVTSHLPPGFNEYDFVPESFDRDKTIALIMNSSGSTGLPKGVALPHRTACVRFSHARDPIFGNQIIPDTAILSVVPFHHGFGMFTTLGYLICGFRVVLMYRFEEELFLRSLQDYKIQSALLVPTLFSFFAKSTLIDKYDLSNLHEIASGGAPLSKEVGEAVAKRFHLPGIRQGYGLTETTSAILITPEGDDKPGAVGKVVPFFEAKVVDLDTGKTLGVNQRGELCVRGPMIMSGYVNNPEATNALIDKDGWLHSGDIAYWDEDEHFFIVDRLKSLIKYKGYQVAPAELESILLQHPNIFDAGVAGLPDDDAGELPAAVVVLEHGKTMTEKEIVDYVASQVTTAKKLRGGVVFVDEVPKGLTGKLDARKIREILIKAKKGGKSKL

Row | SMILES | composite z-score (Albumin (Bos taurus)) | composite Z-score [1] | composite z-score [2] | composite z-score [3] | composite z-score [4] | composite z-score [5] | composite z-score [6] | composite z-score (Sam68 (KHDRBS1)) | composite z-score [7] | composite z-score [8] | composite z-score [9] | composite z-score [10] | composite z-score [11] | composite z-score [12] | composite z-score [13] | composite z-score [14] | z-score [15] | composite z-score (Lefty1) | composite z-score [16] | z-score [17]
1 | C[N+](C)(C)CCCCCCNC(=O)[C@@H]1C[C@@H]2C(=O)N[C@@H](Cc3ccccc3)C(=O)N2[C@@H]1c1cccc(OCCO)c1 | 0.358 | 0.6 (inactive) | 0.0628 | -0.132 | 0.668 | 1.59 | 0.591 | 1.05 | 1.27 | 0.622 | 2.18 | 0.432 | 0.214 | 0.608 | 1.34 | 1.45 | 0.435 | 1 | 0.659 | -0.205 (inactive)
2 | CCOC(=O)[C@H]1C/C=C/C[C@H](C(=O)OCC)C(=O)O[C@H]2[C@@H](OC)O[C@H](CO)[C@@H](OC(=O)c3c(OC)cccc3OC)[C@@H]2OC1=O | 0.0961 | 0.338 (inactive) | 0.275 | -0.108 | 0.512 | 1.66 | 0.47 | 1.26 | 0.83 | 0.932 | 0.0181 | 1.12 | 0.523 | 0.661 | 0.706 | 0.418 | -0.927 | 0.639 | 0.0697 | -0.335 (inactive)
3 | NC(=O)N1C(=O)C2C(C1=O)C1C=C(c3ccc(CO)cc3)C2C(c2cccs2)N1Cc1cccc(OC(F)(F)F)c1 (stereo not given) | -0.137 | 0.29 (inactive) | 0.111 | -0.0449 | 0.72 | 0.669 | 0.798 | -0.882 | 0.38 | -0.0204 | 1.16 | 0.0253 | 0.556 | -0.0767 | 0.704 | -0.365 | 1.22 | 0.444 | 0.949 | -2.17 (inactive)
4 | [N-]=[N+]=NCc1ccccc1C[C@]1(C(=O)N2CCCCC2)N=C(c2ccc(OCCCO)cc2)O[C@H]1c1ccccc1N=[N+]=[N-] | 0.836 | -0.602 (inactive) | 0.194 | 0.0097 | 0.593 | 2.45 | 0.799 | 1.33 | -0.518 | 1.1 | 2.87 | 1.23 | 1.71 | 0.984 | 0.887 | -0.0521 | -0.756 | -0.0342 | 1 | -9.69 (active)
5 | C=CCOC(=O)[C@@H]1[C@H]2C(=O)O[C@H](c3ccccc3)[C@H](c3ccccc3)N2[C@H](c2ccc(OCCOC(=O)[C@H]3C[C@H]4C(=O)N5CCC[C@H]5C(=O)N4[C@H]3c3ccc(O)cc3)cc2)[C@@]12C(=O)Nc1ccc(I)cc12 | -1.18 | 0.76 (inactive) | -0.213 | 0.0701 | 0.339 | 1.58 | -0.299 | 1.3 | 1.09 | 1.13 | 2.01 | 1.19 | 0.453 | 0.409 | 1.39 | 1.58 | -1.6 | 1.42 | 0.497 | -0.376 (inactive)
6 | COC(=O)C(CC#Cc1ccc2c(c1)[C@]1(C(=O)N2)[C@H](c2ccc(OCCO)cc2)N2[C@H](c3ccccc3)[C@H](c3ccccc3)OC(=O)[C@H]2[C@@H]1C(=O)Nc1nc2ccccc2s1)C(=O)OC | 0.959 | -0.0045 (inactive) | 0.0038 | -0.183 | 0.546 | 2.4 | -0.065 | 1.31 | 0.326 | 1.16 | 1.6 | 1.23 | 0.633 | 0.998 | 0.989 | 0.408 | -2.05 | 0.417 | 0.638 | -0.877 (inactive)
7 | O=C1c2ccccc2[C@](Cc2ccccc2I)(C(=O)NCCN2CCOCC2)[C@H](c2ccc(CO)cc2)N1Cc1ccccc1Cl | 0.517 | 0.322 (inactive) | 0.223 | 0.385 | 0.652 | 1.82 | 0.754 | 1.31 | 0.202 | 1.17 | 2.09 | 1.16 | 0.0936 | 0.929 | 1 | 1.23 | 1.87 | 0.526 | 1.08 | -0.593 (inactive)
8 | C=CC(=C)[C@H]1Oc2ccccc2S(=O)(=O)N2CCC[C@@H]12 | 0 | 0.0556 (inactive) | -0.0588 | -0.156 | -0.293 | -0.284 | -0.0098 | -0.973 | 0.634 | -0.285 | -0.133 | -0.492 | -0.139 | 0.224 | 0.434 | 0.0668 | 0.16 | 0.201 | 0.023 | -0.261 (inactive)
9 | CC1CC/C=C\[C@H]2OC34C=CCN(Cc5ccccc5)C(=O)[C@H]3N(CCCO)C(=O)[C@@H]4C2C(=O)O1 (stereo not given in full) | -0.0908 | -0.422 (inactive) | -0.437 | -0.155 | 0.861 | -0.0465 | 1.25 | -0.649 | -0.933 | -0.841 | 0.522 | -0.67 | -0.364 | 0.623 | -0.838 | -0.536 | -0.178 | -0.215 | -0.176 | -0.483 (inactive)
10 | CCOC(=O)C[C@H]1[C@H](OC(=O)c2ccccc2-c2ccccc2)[C@@H](NC(=O)CC(C)C)c2cc(OCCCO)ccc2N1C(=O)Cc1ccc(OC)cc1 | 0.401 | 0.692 (inactive) | 0.0708 | -0.118 | -0.132 | 0.761 | -0.201 | 0.488 | 0.246 | 0.482 | -0.272 | 0.149 | -0.0432 | 0.522 | -0.247 | 0.268 | 1.15 | 0.108 | 0.288 | -0.0339 (inactive)
11 | O=C(NCCO)C1=C[C@H](Oc2ccccc2I)[C@@H](O)[C@H](N(Cc2ccco2)C(=O)Cc2ccccc2)C1 | -0.884 | 0.524 (inactive) | -0.0014 | -0.0956 | -0.17 | -0.604 | -0.0107 | -0.24 | 0.607 | -0.981 | -0.169 | 0.234 | -0.27 | -0.175 | 0.863 | 0.58 | -1.18 | 0.624 | -0.109 | 0.341 (inactive)
